The values that follow come from PubChem BioAssay (Tox21).

Structures are written as SMILES. Results filed as inconclusive are left out. Calls of active or inactive are those of the source. Unless noted, the call rests on the fitted dose curve.

The nature of test [1]: Nuclear factor erythroid 2-related factor 2/antioxidant responsive element (Nrf2/ARE) small molecule agonists: luciferase reporter gene qHTS assay in human keratinocytes (AID 1919969). Further: nearly all actives have a fitted effect of over 35% in size. Further: potency means the concentration at half of the fitted maximal effect. A general note: Reporter assays use an easily measured gene product as a stand-in for the process of interest.
The target in test [2] is Gonadotropin-releasing hormone receptor (Homo sapiens) (UniProt P30968). As to the kind of experiment: Human gonadotropin-releasing hormone receptor (GnRHR) small molecule agonists, calcium flux assay in GnRHR-HEK293 cells (AID 1920063). Further: nearly all actives have a fitted effect of over 35% in size. The method, boiled down:
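Tox21-format agonist screen using human GnRHR-expressing HEK293 cells and a fluorescent calcium dye; kinetic 3-min fluorescence reading after compound addition, 15-point concentration series run in triplicate.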
(Calcium assays in cells follow changes in intracellular calcium, usually with a dye or a luminescent sensor.)

Test [3] concerns the target KiSS-1 receptor (Homo sapiens) (UniProt Q969F8). As to the kind of experiment: Human kisspeptin (KISS1R) small molecule agonists, calcium flux assay in KISS1R-HEK293 cells (AID 1920064; active means well fitted activation curve with a large enough effect in the repeat runs). The method, boiled down:
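Intracellular calcium mobilization in KISS1R-HEK293 cells was recorded by fluorescence (Ex/Em 480/540) for 3 min following compound addition to cells pre-loaded 1 h with calcium dye.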

A short description of test [4]: G protein-coupled receptor (GPCR) small molecule agonists, calcium flux assay: HEK293 wild type cell line counter screen (AID 1920065). The procedure, abridged: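 In this agonist-mode screen, ATP is the positive control and DMSO the vehicle. Cells grow 18 h before a 1 h dye incubation at 37 C; signal is taken at Ex/Em 480/540 over 3 min.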
Test [5] in a line: p53 small molecule agonists, cell-based qHTS assay with human liver microsomes (AID 1963577).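 Further: p53 response element beta-lactamase reporter cells with liver microsomes plus NADPH.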 The procedure, abridged:
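16 h, 37 C exposure of p53RE-bla cells to compounds with human liver microsomes and NADPH (0.5 mg/mL final each); detection via LiveBLAzer mixture, 2 h dark at room temperature.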
In general terms: Quantitative high-throughput screening tests each substance at several concentrations.

Test [6] in a line: p53 small molecule agonists, cell-based qHTS assay with rat liver microsomes (AID 1963578). The method, boiled down: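 With rat liver microsomes and NADPH present (0.5 mg/mL final each), p53RE-bla cells are treated with compound for 16 h at 37 C. LiveBLAzer detection mixture is then applied for 2 h at room temperature in the dark.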
Test [7] in a line: p53 small molecule agonists, cell-based qHTS assay with human liver microsomes: qHTS cell viability counter screen (AID 1963579). Further: nearly all actives have a fitted effect of over 45% in size. The method, boiled down: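 In this multiplexed counter screen, the reporter plates were subsequently treated with CellTiter-Glo so that cell viability, reflected by luminescence, could be recorded for p53RE-bla cells dosed 16 h with compounds under microsomal activation (HLM and NADPH).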

Test [8] is described as follows: p53 small molecule agonists, cell-based qHTS assay with rat liver microsomes: qHTS cell viability counter screen (AID 1963580). Further: nearly all actives have a fitted effect of over 45% in size. The method, boiled down:
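Intracellular ATP, by CellTiter-Glo luminescence, defines viability. HCT-116 p53RE-bla cells, 4,000 per well, were compound-treated in the presence of rat liver microsomes and NADPH for 16 h at 37 C.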

The nature of test [9]: p53 small molecule agonists, cell-based qHTS assay: qHTS cell viability counter screen (AID 1963581). Further: nearly all actives have a fitted effect of over 45% in size. The method, boiled down:
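Compounds are pinned onto HCT-116 p53RE-bla cells and left 16 h at 37 C. Following the reporter FRET read, ATP is quantified by CellTiter-Glo luminescence after 30 min at room temperature.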

A short description of test [10]: p53 small molecule agonists, cell-based qHTS assay (AID 1963582; active means well fitted activation curve with a large enough effect in the signal ratio in the repeat runs, not every such curve was filed as active; the % refers to the signal ratio). The method, boiled down: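 Agonist activity was scored from beta-lactamase FRET fluorescence in p53RE-bla cells treated 16 h at 37 C with compounds in DMSO, substrate incubation being 2 h at room temperature.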
For test [11], the target named is 5-hydroxytryptamine receptor 2A (Homo sapiens) (UniProt P28223). As to the kind of experiment: 5-hydroxytryptamine receptor 2A (HTR2A) small molecule antagonists, cell-based qHTS assay (AID 1963586). Further: nearly all actives have a fitted effect of over 45% in size. The method, boiled down: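 Antagonist-mode intracellular calcium assay: DOI (4 nM) added after 5 min compound pre-incubation at room temperature to dye-loaded HTR2A-CHO cells. Fluorescence followed for 3 min, sampled every second.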

The target of test [12] is Muscarinic acetylcholine receptor M1 (Homo sapiens) (UniProt P11229). As to the kind of experiment: Cholinergic receptor muscarinic 1 (CHRM1) small molecule antagonists, cell-based qHTS assay (AID 1963588). Further: nearly all actives have a fitted effect of over 40% in size. The method, boiled down: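 CHRM1-CHO calcium-flux assay, antagonist mode. Cells were seeded 18 h, dye-loaded 1 h at 37 C and given compound for 5 min at RT, then acetylcholine was added at 50nM. FDSS fluorescence was read 3 min; 15 concentrations, three runs.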

The target is the same in test [13]. As to the kind of experiment: Cholinergic receptor muscarinic 1 (CHRM1) small molecule agonists, cell-based qHTS assay (AID 1963589). Further: nearly all actives have a fitted effect of over 35% in size. The procedure, abridged: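 Stable CHRM1-CHO cells (human receptor) were incubated 18 h, dye-loaded for 1 h at 37 C and exposed to test compounds for agonist activity, with calcium-dependent fluorescence followed kinetically.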

The nature of test [14]: cAMP Responsive Elements (CRE) small molecule antagonists, cell-based qHTS assay (AID 1963591; active means well fitted inhibition curve with a large enough effect in the signal ratio in the repeat runs, not every such curve was filed as active; the % refers to the signal ratio). The procedure, abridged:
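qHTS in CRE-bla HEK 293T cells: compound in DMSO, then 0.25 uM NKH477 (final), 3 h at 37 °C/5% CO2; beta-lactamase FRET read-out after 2 h substrate incubation.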

The target of test [15] is Beta-2 adrenergic receptor (Homo sapiens) (UniProt P07550). As to the kind of experiment: Adrenergic beta2 receptor (ADRB2) small molecule antagonists, cell-based qHTS assay (AID 1963592). Further: series mostly up to about 92 µM; nearly all actives have a fitted effect of over 50% in size. The method, boiled down: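 Cells (CHO, stable ADRB2 overexpression) incubated 18-20hr at 37C; compounds added from DMSO; agonist mix (1nM isoproterenol, 100uM IBMX, 25uM Ro-20-1724) added; 0.5hr RT; d2-cAMP and anti-cAMP-cryptate added; 1hr RT; 665/615 nm read.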

Test [16] shares this target. As to the kind of experiment: Adrenergic beta2 receptor (ADRB2) small molecule agonists, cell-based qHTS assay (AID 1963593).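 Further: CHO cells stably overexpressing human ADRB2.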 The method, boiled down:
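CHO cells stably over-expressing ADRB2 were plated overnight at 37C, then dosed with compounds plus a stimulation mix containing 100uM IBMX and 25uM Ro-20-1724 for 0.5hr at room temperature. cAMP was measured by HTRF competition, 1hr.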

Test [17] has as its target D(2) dopamine receptor (Homo sapiens) (UniProt P14416). As to the kind of experiment: Dopamine D2 receptor (DRD2) small molecule agonists, cell-based qHTS assay (AID 1963594). Further: nearly all actives have a fitted effect of over 35% in size. The method, boiled down:
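cAMP accumulation in DRD2-HEK293 cells measured by HTRF after 1 h detection; compounds added 10 min before NKH477 (200nM […]) forskolin-analogue stimulation, 30 min at room temperature, with Ro20-1724 present at 0.1 mM final.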

The target is the same in test [18]. As to the kind of experiment: Dopamine D2 receptor (DRD2) small molecule antagonists, cell-based qHTS assay (AID 1963595; active means well fitted inhibition curve with a large enough effect in the signal ratio in the repeat runs, with a control signal flat; the % refers to the signal ratio). The procedure, abridged:
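DRD2-HEK293; 0.1 mM Ro20-1724; cpd 10 min RT; NKH477 200 nM + quinpirole 12 nM, 30 min RT; HTRF cAMP (cAMP-d2/anti-cAMP cryptate), 665/620 nm ratio after 1 h.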

The target in test [19] is 5-hydroxytryptamine receptor 2A (Homo sapiens) (UniProt P28223). As to the kind of experiment: 5-hydroxytryptamine receptor 2A (HTR2A) small molecule agonists, cell-based qHTS assay (AID 1963587). Further: nearly all actives have a fitted effect of over 30% in size. The method, boiled down:
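Kinetic calcium-flux fluorescence (2 min, 1 sec intervals) after compound addition in agonist mode. HTR2A-CHO cells were cultured 18 h, then dye-loaded 1 h at 37 C.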

Test [20] in a line: cAMP Responsive Elements (CRE) small molecule agonists, cell-based qHTS assay (AID 1963590). The procedure, abridged:
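FRET-based beta-lactamase readout (LiveBLAzer B/G, 2 h RT) quantified CRE activation in HEK 293T CRE-bla cells after 3 h treatment with DMSO-dissolved compounds.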

Sequence of Muscarinic acetylcholine receptor M1 (Homo sapiens) (P11229 whole entry, looked up): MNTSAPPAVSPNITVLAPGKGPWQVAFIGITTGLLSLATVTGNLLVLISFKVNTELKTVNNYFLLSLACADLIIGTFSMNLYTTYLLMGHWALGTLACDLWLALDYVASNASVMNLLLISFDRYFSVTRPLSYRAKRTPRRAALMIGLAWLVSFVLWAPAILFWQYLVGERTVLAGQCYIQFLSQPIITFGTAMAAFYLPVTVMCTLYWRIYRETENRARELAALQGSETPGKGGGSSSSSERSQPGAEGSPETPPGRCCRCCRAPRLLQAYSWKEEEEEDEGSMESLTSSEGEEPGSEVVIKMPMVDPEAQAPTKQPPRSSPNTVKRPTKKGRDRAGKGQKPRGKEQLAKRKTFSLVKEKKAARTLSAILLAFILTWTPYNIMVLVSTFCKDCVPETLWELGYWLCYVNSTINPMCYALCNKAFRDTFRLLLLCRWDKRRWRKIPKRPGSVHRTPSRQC
Sequence of D(2) dopamine receptor (Homo sapiens) (P14416 whole entry, looked up): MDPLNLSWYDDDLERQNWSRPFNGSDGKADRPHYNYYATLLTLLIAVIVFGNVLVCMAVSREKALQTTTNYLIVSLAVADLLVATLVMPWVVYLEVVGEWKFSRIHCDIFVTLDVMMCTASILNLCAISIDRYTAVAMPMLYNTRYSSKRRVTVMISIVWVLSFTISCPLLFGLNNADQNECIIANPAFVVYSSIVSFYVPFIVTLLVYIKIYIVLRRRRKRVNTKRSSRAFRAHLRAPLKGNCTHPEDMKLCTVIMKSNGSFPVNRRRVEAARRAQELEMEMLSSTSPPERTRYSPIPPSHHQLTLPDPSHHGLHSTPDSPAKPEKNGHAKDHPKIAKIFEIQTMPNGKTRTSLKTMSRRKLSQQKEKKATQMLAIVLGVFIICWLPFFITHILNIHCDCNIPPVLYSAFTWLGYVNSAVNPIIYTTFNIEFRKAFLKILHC
Sequence of KiSS-1 receptor (Homo sapiens) (Q969F8 whole entry, looked up): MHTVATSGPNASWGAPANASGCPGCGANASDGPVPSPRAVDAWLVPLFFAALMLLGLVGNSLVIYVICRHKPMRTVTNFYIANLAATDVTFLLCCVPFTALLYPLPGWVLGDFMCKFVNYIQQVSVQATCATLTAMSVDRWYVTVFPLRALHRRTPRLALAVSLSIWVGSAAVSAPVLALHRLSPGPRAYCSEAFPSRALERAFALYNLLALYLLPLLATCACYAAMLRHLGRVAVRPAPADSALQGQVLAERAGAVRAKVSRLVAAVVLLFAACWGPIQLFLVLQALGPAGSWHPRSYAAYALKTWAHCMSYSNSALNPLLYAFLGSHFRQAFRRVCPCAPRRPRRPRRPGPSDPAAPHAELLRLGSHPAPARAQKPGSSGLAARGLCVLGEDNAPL
Sequence of Gonadotropin-releasing hormone receptor (Homo sapiens) (P30968 whole entry, looked up): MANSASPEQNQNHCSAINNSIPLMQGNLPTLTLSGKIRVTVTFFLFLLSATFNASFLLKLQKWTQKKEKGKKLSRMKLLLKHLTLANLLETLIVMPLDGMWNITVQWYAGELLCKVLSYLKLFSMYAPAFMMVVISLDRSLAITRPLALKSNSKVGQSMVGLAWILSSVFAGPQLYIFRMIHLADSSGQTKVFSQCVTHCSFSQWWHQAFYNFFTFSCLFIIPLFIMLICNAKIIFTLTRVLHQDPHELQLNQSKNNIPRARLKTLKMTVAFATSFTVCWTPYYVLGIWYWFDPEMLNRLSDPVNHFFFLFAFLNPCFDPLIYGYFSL
Sequence of Beta-2 adrenergic receptor (Homo sapiens) (P07550 whole entry, looked up): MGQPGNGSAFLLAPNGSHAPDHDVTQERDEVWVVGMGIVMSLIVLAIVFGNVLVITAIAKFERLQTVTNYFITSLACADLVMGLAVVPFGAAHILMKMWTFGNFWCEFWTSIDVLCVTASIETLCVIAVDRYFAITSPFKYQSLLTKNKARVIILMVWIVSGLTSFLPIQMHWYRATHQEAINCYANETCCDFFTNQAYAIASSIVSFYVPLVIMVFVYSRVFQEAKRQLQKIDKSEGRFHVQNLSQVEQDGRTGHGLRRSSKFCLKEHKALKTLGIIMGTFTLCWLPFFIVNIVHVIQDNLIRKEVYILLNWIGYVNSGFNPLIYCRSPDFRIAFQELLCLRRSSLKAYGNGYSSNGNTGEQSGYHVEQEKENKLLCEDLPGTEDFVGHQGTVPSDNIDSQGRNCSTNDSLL
Sequence of 5-hydroxytryptamine receptor 2A (Homo sapiens) (P28223 whole entry, looked up): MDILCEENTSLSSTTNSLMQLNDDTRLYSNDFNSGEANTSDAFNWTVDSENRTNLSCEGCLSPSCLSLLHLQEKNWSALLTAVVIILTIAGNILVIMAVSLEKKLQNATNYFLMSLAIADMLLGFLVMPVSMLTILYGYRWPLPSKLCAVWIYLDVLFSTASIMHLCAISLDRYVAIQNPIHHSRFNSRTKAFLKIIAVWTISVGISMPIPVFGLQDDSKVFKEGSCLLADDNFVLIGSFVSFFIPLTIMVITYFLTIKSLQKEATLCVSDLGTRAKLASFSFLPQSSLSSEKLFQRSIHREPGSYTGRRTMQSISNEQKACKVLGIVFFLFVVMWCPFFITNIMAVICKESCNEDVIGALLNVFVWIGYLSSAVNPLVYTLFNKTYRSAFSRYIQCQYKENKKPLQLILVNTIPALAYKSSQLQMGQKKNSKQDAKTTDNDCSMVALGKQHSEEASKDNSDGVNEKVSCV

For `NC(=O)c1ccc([N+](=O)[O-])cc1Cl`, the Potency result in test [1], in [2], in test [3], in [4], in test [5] and in test [6] was “inactive” throughout. Further, the Potency result in test [7], in [8], in test [9], in test [10], in test [11] and in [12] was “inactive” each time. Further, the Potency entry in [13], in test [14], in test [15], in test [16], in [17] and in [18] was “inactive” in each case.
On to `C=C(C)C(=O)OCCC(F)(F)C(F)(F)C(F)(F)C(F)(F)C(F)(F)C(F)(F)F`, for which the Potency entry in test [1], in test [2], in [3], in [4], in test [5] and in [6] was “inactive” throughout. Also, the Potency result in test [8], in test [9], in test [10], in test [19], in [13] and in test [20] was “inactive” throughout. In addition, the Potency result in test [14], in [15], in [16] and in test [17] was “inactive” throughout.
Turning to `CCCCCCCCCCCCOCC1CO1` (configuration not stated), the Potency in test [1] was 46.3 µM (active). Besides, the Potency entry in test [2], in [3], in [4], in test [7], in [8] and in test [9] was “inactive” each time. The Potency result in test [11], in test [19], in test [12], in [20], in [14] and in test [15] was “inactive” in each case. Moreover, the Potency entry in test [17] and in test [18] was “inactive” throughout.
In the case of `COS(=O)(=O)O`, the Potency result in test [1], in [2], in test [3], in test [4], in test [5] and in [6] was “inactive” throughout. Further, the Potency result in test [8], in test [9], in [10], in test [11], in test [19] and in test [12] was “inactive” each time. Also, the Potency result in test [13], in test [20], in [14], in [15], in test [17] and in [18] was “inactive” throughout.
In the case of `Cc1cccc(N(C)C(=S)Oc2ccc3ccccc3c2)c1`, in test [1], the Potency is 21.7 µM (active). The Potency entry in [2], in [3], in test [4], in test [5], in test [6] and in [7] was “inactive” each time. For the same molecule, the Potency result in [8], in test [9], in [10], in test [20], in test [14] and in test [15] was “inactive” throughout. Also, the Potency entry in test [18] was “inactive”.
Regarding `O=C1C(c2[nH]c3ccc(S(=O)(=O)O)cc3c2O)=Nc2ccc(S(=O)(=O)O)cc21`, the Potency entry in test [1], in test [2], in test [3], in test [4], in [5] and in test [7] was “inactive” each time. For the same molecule, the Potency entry in [8], in test [9], in [10], in test [11], in [19] and in test [12] was “inactive” in each case. In addition, the Potency entry in test [13], in test [20], in [14], in [15], in [16] and in test [17] was “inactive” in each case.
For `CC(C)COC(=O)c1ccccc1O`, the Potency result in [1], in test [2], in test [3], in test [4], in test [5] and in test [6] was “inactive” throughout. The Potency entry in test [7], in [9], in test [10], in [11], in test [19] and in test [12] was “inactive” each time. Also, the Potency result in [13], in test [20], in test [14], in [16], in test [17] and in test [18] was “inactive” in each case.
